Several values for one entry are separate records, joined by “and”; a condition that tells them apart may be missing. Equal entries are not always repeated. Results filed as inconclusive are left out. The source holds several records for some structures; these can differ, active in one and inactive in another. Activity calls are given as the source filed them. Rule for the calls: active = hit-call score of the fitted dose curve at least 0.9, where 1 is the maximum; inconclusive = response in the unintended direction; inactive = score below 0.9.
The molecules below were run against Bile acid receptor (Homo sapiens) (UniProt Q96RI1) (assay: NVS_NR_hFXR_Agonist: NovaScreen (NVS) Nuclear Receptor Binding Assay for human Farnesoid X Receptor Agonism (FXR) (AID 2283347)).
Experimental: NVS_NR_hFXR_Agonist is a biochemical, single-readout assay that uses extracted gene-proteins in a cell-free assay. Measurements were taken 1 hour after chemical dosing in a 384-well plate.NVS_NR_hFXR_Agonist is one of one assay component(s) measured or calculated from the NVS_NR_hFXR_Agonist assay. It is designed to make measurements of fluorescent resonance energy transfer, a form of binding reporter, as detected with fluorescent resonance energy transfer signals by Time-Resolved Fluorescence Resonance Energy Transfer (TR-FRET) technology.Data from the assay component NVS_NR_hFXR_Agonist was analyzed into 1 assay endpoint. This assay endpoint, NVS_NR_hFXR_Agonist, was analyzed in the positive analysis fitting direction relative to DMSO as the negative control and baseline of activity. Using a type of binding reporter, gain-of-signal activity can be used to understand changes in the binding as they relate to the gene NR1H4. Furthermore, this assay endpoint can be referred to as a primary readout, because the performed assay has only produced 1 assay endpoint. To generalize the intended target to other relatable targets, this assay endpoint is annotated to the nuclear receptor intended target family, where the subfamily is non-steroidal.
Binding assays used specific radioligands (tritiated, iodinated) with non-radioactive competitive displacement ligands in agonist or antagonist protocols (as indicated) and various reference compounds and inhibitors to titrate specific binding to receptors and transporters. Most enzyme assays (CYPs, kinases, phosphatases, proteases, HDACs) used recombinant protein and specific substrates (fluorescence mostly, some colorimetric and radioactive) and inhibitors, followed by a biochemical separation of substrate and product. All assays for the biochemical HTS were initially run in duplicate at a single concentration (10 uM for CYP450 assays and 25 uM for all others). […] Each assay was run with positive and negative controls, and concurrent controls on every plate. The follow-up (secondary) screen tested active chemical-pairs in concentration series, as well as a few additional assays not tested in the primary screen, some selected negative inactives, and several cases re-run in the concentration series for confirmatory purposes.

Bile acid receptor (Homo sapiens), sequence (Q96RI1 whole entry, looked up): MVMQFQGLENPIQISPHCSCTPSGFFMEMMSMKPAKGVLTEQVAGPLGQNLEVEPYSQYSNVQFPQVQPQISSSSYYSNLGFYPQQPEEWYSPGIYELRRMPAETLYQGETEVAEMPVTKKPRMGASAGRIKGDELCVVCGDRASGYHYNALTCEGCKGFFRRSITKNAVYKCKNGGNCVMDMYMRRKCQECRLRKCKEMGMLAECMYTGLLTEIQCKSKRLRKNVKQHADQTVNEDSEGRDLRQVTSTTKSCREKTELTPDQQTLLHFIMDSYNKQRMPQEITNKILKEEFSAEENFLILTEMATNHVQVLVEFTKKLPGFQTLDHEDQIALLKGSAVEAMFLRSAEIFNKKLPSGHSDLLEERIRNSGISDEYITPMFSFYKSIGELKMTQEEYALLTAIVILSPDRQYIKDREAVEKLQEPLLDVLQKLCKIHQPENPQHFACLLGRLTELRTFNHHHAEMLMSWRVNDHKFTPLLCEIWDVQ

Q: With `N#Cc1nn(-c2c(Cl)cc(C(F)(F)F)cc2Cl)c(N)c1S(=O)C(F)(F)F` (configuration not stated) as the molecule, how does the outcome read?
A: inactive

Q: With `COP(=S)(OC)Oc1nc(Cl)c(Cl)cc1Cl` as the molecule, how does the outcome read?
A: inactive

Q: For `COC(=O)c1ccccc1C(=O)OC`, which outcome is on record?
A: inactive

Q: Which outcome does the source give for `C=CCC1=C(C)C(OC(=O)C2C(C=C(C)C)C2(C)C)CC1=O` (configuration not stated) here?
A: inactive

Q: With `CCc1nn(C)c(C(=O)NCc2ccc(C(C)(C)C)cc2)c1Cl` as the molecule, how does the outcome read?
A: inactive

These molecules were tested against Estrogen receptor (Homo sapiens) (UniProt P03372) (assay: NVS_NR_hER: NovaScreen (NVS) Nuclear Receptor Binding Assay for human Estrogen Receptor (ER) (AID 2283348)).
Outline: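 Cell-free radioligand binding with protein extracted from MCF7 cells; scintillation counting 18 hours after dosing. Loss of signal versus DMSO baseline read as displacement; primary single-concentration screen at 25 uM in duplicate, actives retested in concentration series.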

Estrogen receptor (Homo sapiens), sequence (P03372 whole entry, looked up, the tested form may be a part): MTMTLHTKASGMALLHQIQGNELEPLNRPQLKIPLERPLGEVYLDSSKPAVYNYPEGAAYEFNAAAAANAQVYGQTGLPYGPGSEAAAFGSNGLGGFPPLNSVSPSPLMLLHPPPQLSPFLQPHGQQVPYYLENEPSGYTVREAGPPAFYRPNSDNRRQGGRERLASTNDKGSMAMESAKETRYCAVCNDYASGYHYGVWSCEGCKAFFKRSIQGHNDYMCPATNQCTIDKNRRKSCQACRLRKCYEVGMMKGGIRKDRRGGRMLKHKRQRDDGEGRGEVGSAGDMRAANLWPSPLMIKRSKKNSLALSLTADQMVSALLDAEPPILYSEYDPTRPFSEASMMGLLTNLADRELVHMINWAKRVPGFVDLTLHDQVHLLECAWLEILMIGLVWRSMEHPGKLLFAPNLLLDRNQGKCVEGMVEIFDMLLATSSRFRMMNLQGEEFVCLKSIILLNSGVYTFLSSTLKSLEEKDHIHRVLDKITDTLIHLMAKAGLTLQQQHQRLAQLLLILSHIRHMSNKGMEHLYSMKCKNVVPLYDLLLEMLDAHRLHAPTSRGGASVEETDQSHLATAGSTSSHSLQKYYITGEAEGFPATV

Q: For `Cc1cc(Cl)ccc1OCC(=O)O`, which outcome is on record?
A: inactive

Q: With `COc1ccc(C(c2ccc(OC)cc2)C(Cl)(Cl)Cl)cc1` as the molecule, how does the AC50 read?
A: 4.64 µM (active) and 5.49 µM (active) and 13.9 µM (active)

Q: What about the outcome of the same molecule?
A: inactive

Q: For `COP(=S)(OC)Oc1nc(Cl)c(Cl)cc1Cl`, which outcome is on record?
A: inactive

Q: For `CCCCOC(=O)c1ccccc1C(=O)OCCCC`, which outcome is on record?
A: inactive

Q: For `COc1cnc(OC)n2nc(NS(=O)(=O)c3c(OCC(F)F)cccc3C(F)(F)F)nc12`, which outcome is on record?
A: inactive

Q: `CCNc1nc(Cl)nc(NC(C)C)n1` was tested. Which outcome did it give?
A: inactive

Q: `Cc1c(F)c(F)c(COC(=O)C2C(/C=C(\Cl)C(F)(F)F)C2(C)C)c(F)c1F` (configuration not stated) was tested. Which outcome did it give?
A: inactive

Q: With `COc1nc(C)nc(NC(=O)NS(=O)(=O)c2ccccc2Cl)n1` as the molecule, how does the outcome read?
A: inactive

Q: For `CCCN(CCC)c1c([N+](=O)[O-])cc(S(N)(=O)=O)cc1[N+](=O)[O-]`, which outcome is on record?
A: inactive

Q: `C=CC1(C)OC(=O)N(c2cc(Cl)cc(Cl)c2)C1=O` (configuration not stated) was tested. Which outcome did it give?
A: inactive

Q: How did the outcome turn out when `N#Cc1cc(Br)c(O)c(Br)c1` was run?
A: inactive

Q: With `CON(C)C(=O)Nc1ccc(Cl)c(Cl)c1` as the molecule, how does the outcome read?
A: inactive

Q: How did the outcome turn out when `C=CCC1=C(C)C(OC(=O)C2C(C=C(C)C)C2(C)C)CC1=O` (configuration not stated) was run?
A: inactive

Q: `CC(Oc1ccc(Cl)cc1Cl)C(=O)O` (configuration not stated) was tested. Which outcome did it give?
A: inactive

Q: How did the outcome turn out when `CCCCNC(=O)OCC#CI` was run?
A: inactive

Q: With `CCCCC(CC)COC(=O)c1ccccc1C(=O)OCC(CC)CCCC` (configuration not stated) as the molecule, how does the outcome read?
A: inactive

Q: `OC(c1ccc(Cl)cc1)(c1cncnc1)c1ccccc1Cl` (configuration not stated) was tested. Which outcome did it give?
A: inactive

Q: How did the outcome turn out when `CO/C=C(/C(=O)OC)c1ccccc1Oc1cc(Oc2ccccc2C#N)ncn1` was run?
A: inactive

Q: `Cc1ccc(-c2c(Cl)nc(C#N)n2S(=O)(=O)N(C)C)cc1` was tested. Which outcome did it give?
A: inactive

Q: How did the outcome turn out when `CCOC(=O)CC(SP(=S)(OC)OC)C(=O)OCC` (configuration not stated) was run?
A: inactive

Each molecule was assayed against Estrogen receptor (Homo sapiens) (UniProt P03372) (assay: OT_ER_ERaERa_1440: Odyssey Thera (OT) 24-hour HEK293T Protein-Complementation Assay for Estrogen Receptor-alpha/-alpha Homodimer (AID 2283349);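 note: hits raise fluorescence above DMSO for agonists and antagonists alike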).
Outline: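 Readout is the rise in mean fluorescence from reporter fragment complementation when ERα LBD (aa 310-547) units dimerize in HEK293T cells. Measured 24 h after dosing and analysed as increase over DMSO control.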

Q: For `CCNc1nc(Cl)nc(NC(C)C)n1`, which outcome is on record?
A: inactive

Q: `CCOc1cc(Oc2ccc(C(F)(F)F)cc2Cl)ccc1[N+](=O)[O-]` was tested. Which outcome did it give?
A: inactive

Q: `C=CC1(C)OC(=O)N(c2cc(Cl)cc(Cl)c2)C1=O` (configuration not stated) was tested. Which outcome did it give?
A: inactive

Q: `OC(c1ccc(Cl)cc1)(c1cncnc1)c1ccccc1Cl` (configuration not stated) was tested. Which outcome did it give?
A: inactive

Q: With `O=C(O)c1nc(Cl)ccc1Cl` as the molecule, how does the outcome read?
A: inactive

Q: How did the outcome turn out when `COc1nc(NC(C)C)nc(NC(C)C)n1` was run?
A: inactive

Each molecule was assayed against Bile acid receptor (Homo sapiens) (UniProt Q96RI1) (assay: NVS_NR_hFXR_Antagonist: NovaScreen (NVS) Nuclear Receptor Binding Assay for human Farnesoid X Receptor Antagonism (FXR) (AID 2283350)).
Outline: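 Cell-free TR-FRET ligand-binding read-out on human FXR (NR1H4) in antagonist mode, measured 1 h after dosing. Primary screen in duplicate at 25 uM, actives retested in concentration series; signal loss scored versus DMSO.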

Q: With `COc1ccc(C(c2ccc(OC)cc2)C(Cl)(Cl)Cl)cc1` as the molecule, how does the outcome read?
A: inactive

Q: How did the outcome turn out when `COC(=O)c1ccccc1C(=O)OC` was run?
A: inactive

Q: Which results are given for `CCCN(CCC)c1c([N+](=O)[O-])cc(S(N)(=O)=O)cc1[N+](=O)[O-]`?
A: AC50: 26.4 µM (active); outcome: inactive

Q: `N#Cc1cc(Br)c(O)c(Br)c1` was tested. Which outcome did it give?
A: inactive

Each molecule was assayed against Estrogen receptor (Homo sapiens) (UniProt P03372) (assay: OT_ER_ERaERa_0480: Odyssey Thera (OT) 8-hour HEK293T Protein-Complementation Assay for Estrogen Receptor-alpha/-alpha Homodimer (AID 2283351);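 note: rise in fluorescence from reassembled reporter fragments on ERα LBD homodimer in nucleus or whole cell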).
Outline: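 Binding reporter in which dimerisation of ERα LBD (aa 310-547) fusions reconstitutes a fluorescent reporter in HEK293T cells. Compounds incubated 8 h; mean fluorescence intensity increase versus DMSO scored.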

Q: Which outcome does the source give for `Cc1cc(Cl)ccc1OCC(=O)O` here?
A: inactive

Q: For `COc1ccc(C(c2ccc(OC)cc2)C(Cl)(Cl)Cl)cc1`, which AC50 is on record?
A: 13 µM (active) and 12.5 µM (active) and 10.8 µM (active)

Q: How did the outcome turn out when `N#Cc1nn(-c2c(Cl)cc(C(F)(F)F)cc2Cl)c(N)c1S(=O)C(F)(F)F` (configuration not stated) was run?
A: inactive

Q: For `COP(=S)(OC)Oc1nc(Cl)c(Cl)cc1Cl`, which outcome is on record?
A: inactive

Q: With `CCCCOC(=O)c1ccccc1C(=O)OCCCC` as the molecule, how does the AC50 read?
A: 46.7 µM (active) and 37.4 µM (active) and 35.4 µM (active)

Q: With `COc1cnc(OC)n2nc(NS(=O)(=O)c3c(OCC(F)F)cccc3C(F)(F)F)nc12` as the molecule, how does the outcome read?
A: inactive

Q: `CCNc1nc(Cl)nc(NC(C)C)n1` was tested. Which outcome did it give?
A: inactive

Q: With `Cc1c(F)c(F)c(COC(=O)C2C(/C=C(\Cl)C(F)(F)F)C2(C)C)c(F)c1F` (configuration not stated) as the molecule, how does the outcome read?
A: inactive

Q: For `CCOc1cc(Oc2ccc(C(F)(F)F)cc2Cl)ccc1[N+](=O)[O-]`, which outcome is on record?
A: inactive

Q: For `COC(=O)c1ccccc1C(=O)OC`, which outcome is on record?
A: inactive

Q: For `CCCN(CCC)c1c([N+](=O)[O-])cc(S(N)(=O)=O)cc1[N+](=O)[O-]`, which outcome is on record?
A: inactive

Q: `C=CC1(C)OC(=O)N(c2cc(Cl)cc(Cl)c2)C1=O` (configuration not stated) was tested. Which outcome did it give?
A: inactive

Q: Which outcome does the source give for `N#Cc1cc(Br)c(O)c(Br)c1` here?
A: inactive

Q: Which outcome does the source give for `CON(C)C(=O)Nc1ccc(Cl)c(Cl)c1` here?
A: inactive

Q: Which outcome does the source give for `C=CCC1=C(C)C(OC(=O)C2C(C=C(C)C)C2(C)C)CC1=O` (configuration not stated) here?
A: inactive

Q: `CC(Oc1ccc(Cl)cc1Cl)C(=O)O` (configuration not stated) was tested. Which outcome did it give?
A: inactive

Q: How did the outcome turn out when `CCCCNC(=O)OCC#CI` was run?
A: inactive

Q: How did the outcome turn out when `CCCCC(CC)COC(=O)c1ccccc1C(=O)OCC(CC)CCCC` (configuration not stated) was run?
A: inactive

Q: How did the outcome turn out when `OC(c1ccc(Cl)cc1)(c1cncnc1)c1ccccc1Cl` (configuration not stated) was run?
A: inactive

Q: For `O=C(O)c1nc(Cl)ccc1Cl`, which outcome is on record?
A: inactive

Q: Which outcome does the source give for `CCc1nn(C)c(C(=O)NCc2ccc(C(C)(C)C)cc2)c1Cl` here?
A: inactive

Q: Which outcome does the source give for `CO/C=C(/C(=O)OC)c1ccccc1Oc1cc(Oc2ccccc2C#N)ncn1` here?
A: inactive

Q: For `Cc1ccc(-c2c(Cl)nc(C#N)n2S(=O)(=O)N(C)C)cc1`, which outcome is on record?
A: inactive

Q: `COc1nc(NC(C)C)nc(NC(C)C)n1` was tested. Which outcome did it give?
A: inactive

Q: With `CCOC(=O)CC(SP(=S)(OC)OC)C(=O)OCC` (configuration not stated) as the molecule, how does the outcome read?
A: inactive

— PubChem BioAssay (EPA / NIEHS)
